Only some compounds are listed: those with a hit (about 8.9% of all), similar ones and a draw of the others.
KB-3-1 cytotox – qHTS assay for MDR1-selective chemotherapeutics: Primary screen using the parental adenocarcinoma cell KB-3-1 | KB-3-1 viability, CellTiter-Glo ATP luminescence, 72 h | Potency, µM (series often up to 46.1 µM), actives largely listed as cytotoxic | 400,000 tested, 1.4% active | AID 1347075, 2019; also: potency is read from the fitted curve at half-maximal effect; % is scaled to controls: 0 for no effect and ±100 for the full control effect; nearly all actives have a fitted effect of over 60% in size
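Cells are dispensed, compounds pinned in, plates held at 37 °C for 72 h, then CellTiter-Glo is added and luminescence read after 10 minutes. Cell line: parental KB-3-1 in phenol-red-free DMEM, 10% FBS.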
KB-V1 MDR tox – qHTS assay for MDR1-selective chemotherapeutics: Primary screen using the drug-selected MDR subline cells KB-V1; Potency, µM (highest dose often 46.1 µM), hits mostly cytotoxic; KB-V1 MDR cells viability, CellTiter-Glo, 72 h; 400,000 tested, 3.4% active; also: potency is read from the fitted curve at half-maximal effect; % is scaled to controls: 0 for no effect and ±100 for the full control effect; nearly all actives have a fitted effect of over 60% in size
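KB-V1, DMEM (no phenol red) + 10% FBS; cpd pin-transferred, titration series; 72 h, 37 degrees C; CellTiter-Glo, luminescence. Data normalized, curve-fit.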
DRD3 agonist – qHTS of D3 Dopamine Receptor Agonist: qHTS | D(3) dopamine receptor (Homo sapiens), P35462 | D3R DiscoveRx beta-arrestin cells, luminescence, 90 min | max activation, % | 410,000 tested, 0.58% active | AID 652048, 2013; in the data active = max activation above about 30%; also: 0% is about no effect
Target sequence (P35462 whole entry, looked up): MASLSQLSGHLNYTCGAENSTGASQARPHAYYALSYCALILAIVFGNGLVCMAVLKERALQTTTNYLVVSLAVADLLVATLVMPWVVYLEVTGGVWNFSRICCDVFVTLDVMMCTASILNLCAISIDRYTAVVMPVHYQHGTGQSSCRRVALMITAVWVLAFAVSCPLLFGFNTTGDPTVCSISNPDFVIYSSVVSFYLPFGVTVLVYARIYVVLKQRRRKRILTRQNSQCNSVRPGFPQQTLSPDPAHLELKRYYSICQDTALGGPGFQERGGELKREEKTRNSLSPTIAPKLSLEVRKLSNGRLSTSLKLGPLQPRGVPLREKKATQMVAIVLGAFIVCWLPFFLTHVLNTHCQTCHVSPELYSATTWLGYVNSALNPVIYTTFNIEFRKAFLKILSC
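Agonist mode: compounds and dopamine controls were applied to plated cells for 90 min at 37 degrees C after an overnight attachment at 1500 cells/well. Luminescent read-out followed 30 - 60 minutes at room temperature with DiscoveRx detection reagent.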
MCF10A rereplic – A quantitative high throughput screen for small molecules that induce DNA re-replication in MCF 10a normal breast cells; MCF 10A DNA re-replication, Hoechst nuclear intensity, 48 h; Potency, µM (titrated, usually from 46.1 µM), for inactives: at the highest dose activity, positive = re-replication, actives largely listed as activators; 350,000 tested, 2.9% active; AID 624296, 2012; also: potency is read from the fitted curve at half-maximal effect; % of control where 0% means no effect; nearly all actives have a fitted effect of over 50% in size
SW480 rerep – A quantitative high throughput screen for small molecules that induce DNA re-replication in SW480 colon adenocarcinoma cells. 340,000 tested, 1.8% active. SW480 DNA re-replication, Hoechst DNA content imaging, 48 h. AID 624297, 2012. Potency, µM (top dose mostly 46.1 µM), without a hit: top-dose re-replication activation, actives largely listed as activators; also: potency is read from the fitted curve at half-maximal effect; % of control where 0% means no effect; nearly all actives have a fitted effect of over 55% in size
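250 cells/well; 23 nL cpd via pin tool; 48 hr, 37 C, 5% CO2; Hoechst 40 min; imager read of total nuclear intensity, ex 405/em 500-530 nm.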
DRD3 antagonist – qHTS of D3 Dopamine Receptor Antagonist: qHTS | D(3) dopamine receptor (Homo sapiens), P35462 | D3R cells, DiscoveRx beta-arrestin luminescence, antagonist mode; stronger effect = lower value | max response, negative = inhibition, % | 360,000 tested, 2.5% active | AID 652054, 2013; in the data active = max response below about -50%; inconclusive = no clear call, values can overlap the other calls; also: % is scaled to controls: 0 for no effect and ±100 for the full control effect
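Cells plated overnight at 1500 cells/well, then exposed to library compounds with dopamine controls for 90 minutes at 37 degrees C. DiscoveRx reagent added for 30–60 minutes at room temperature; luminescence read, quantitative HTS format.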
The depositor's hits bear a star; i = inactive; ? = inconclusive; nt = no result given; [ ] = dose if it differs, or a comment. Unless noted, calls follow the shape of the dose curve; as a rule, active = well fitted curve in the direction sought with a large enough effect; inconclusive = small, poorly fitted or top-dose-only effect, or another doubt; inactive = no such curve, though single readings can be large; an effect the other way counts as inactive or inconclusive.

SMILES	KB-3-1 cytotox	KB-V1 MDR tox	DRD3 agonist	MCF10A rereplic	SW480 rerep	DRD3 antagonist
COc1ccc2c(c1)cc1c(=O)n(CC(=O)NCCCN3CCOCC3)nc(C)n12	i	i	-7	?	?	-1
COC(=O)c1cc2sc(C)cc2n1Cc1cccc(OC)c1	nt	nt	6	nt	nt	nt
Cn1c(-n2cccc2)c(-c2c(-c3ccccc3)[nH]c3c2c(=O)[nH]c(=O)n3C)c(=O)[nH]c1=O	i	i	9	nt	nt	nt
Cc1ccc(-n2nc(C(=O)N3CCCCC3)c(=O)n(C)c2=O)cc1	i	i	-8	nt	nt	nt
COc1ccc(C(CNC(=O)COc2ccc(Br)cc2F)N2CCCC2)cc1 (configuration not stated)	i	?	-36	-1%	-3%	-76*
C=CCN1CCN(C(=O)c2oc3ccccc3c2C)CC1	i	i	-11	-4%	?	-61*
CCC(=O)N1c2ccccc2CC1C(=O)NCc1cc(Br)ccc1OC (configuration not stated)	i	i	-18	nt	nt	nt
Cn1c(=O)cc(SCC(=O)NCCc2ccc(Cl)cc2)c2cc(Cl)ccc21	i	i	-6	nt	nt	nt
Cc1cc(CCC(=O)O)c(C)cc1CCC(=O)O	i	i	-11	-1%	-1%	-52*
COc1ccc(CCC(C)NCc2ccccc2OC)cc1 (configuration not stated)	i	i	-12	4%	?	-27
CCc1nnc(NS(=O)(=O)c2ccc(NC(=O)/C=C/C(=O)O)cc2)s1	i	i	-10	1%	10%	-62*
COc1ccccc1N1CCN(CC(O)c2c(C)[nH]c3ccccc23)CC1 (configuration not stated)	i	i	-6	18µM*	?	-79*
CCCCCn1c(SCC(=O)OCC)nc2cc(C(=O)NCc3ccco3)ccc2c1=O	i	21µM*	3	9%	-7%	8
COc1ccc(N2CC(C(=O)Nc3ccccc3N3CCCC3)CC2=O)c(OC)c1 (configuration not stated)	7.3µM*	?	-24	?	21µM*	-8
CCCCNCCOc1ccccc1-c1ccccc1	i	i	-25	?	24%	-99*
Cc1ccc(S(=O)(=O)NCCC(=O)Nc2ccncc2)cc1C	i	i	-13	12%	0.65µM*	-15
COc1ccc(-c2cc(C(=O)OCC(=O)N3CCCCC3)c3ccccc3n2)cc1OC	i	3.7µM*	4	?	4%	54
Cn1cc(C2=C(c3cn(CCCSC(=N)N)c4ccccc34)C(=O)NC2=O)c2ccccc21	4.1µM*	?	nt	nt	nt	nt
CN(c1ccccc1)S(=O)(=O)c1cccc(NC(=O)c2cc(=O)c3ccccc3o2)c1	i	?	17	26µM*	-1%	123
COc1ccc(NC(=O)COC(=O)CN2C(=O)c3ccccc3C2=O)cc1	i	i	-8	-1%	0%	-54*
CCCCCCCCCCCCCCCC(C)C1=NCCN1 (configuration not stated)	i	i	nt	nt	nt	nt
CC(=O)Oc1ccc(C(=O)Nc2cc(C)ccc2NC(=O)COc2ccccc2)cc1	i	16µM*	3	-1%	-4%	8
Cc1ccn2c(=O)cc(COc3ccc(NC(=O)COc4ccccc4)cc3)nc2c1	i	i	8	nt	nt	nt
NC(=O)C1(N2CCCCC2)CCN(C(=O)Nc2ccc(F)cc2)CC1	i	?	5	nt	nt	nt
Cc1cccc(C)c1NC(=O)c1ccc2sc([C@H]3C[C@H](O)[C@@H](CO)O3)nc2c1	i	i	-6	nt	nt	-25
SMILES	KB-3-1 cytotox	KB-V1 MDR tox	DRD3 agonist	MCF10A rereplic	SW480 rerep	DRD3 antagonist
Cn1cc([N+](=O)[O-])c(C(=O)Nc2ccc(C3CCCCC3)cc2)n1	?	?	1	?	?	-9
COc1ccc(OCc2cc(C(=O)NC(C)c3csc(C)n3)no2)c(Cl)c1 (configuration not stated)	i	i	-3	11%	-21%	2
Cc1ccc(-c2ccc(/C=C3\SC(N4CCOCC4)=NC3=O)o2)cc1	i	i	7	23µM*	18µM*	2
COc1ccc(C2c3[nH]c4ccccc4c3C[C@H]3C(=O)N(C4CCN(Cc5ccccc5)CC4)CC(=O)N23)cc1OC (some centres not stated)	?	i	-7	?	18µM*	-9
CCn1cc(C(=O)NC(C)C23CC4CC(CC(C4)C2)C3)cn1 (configuration not stated)	i	?	-8	1%	-1%	-5
O=C(NCc1cc(Cl)cc(Cl)c1)c1ccc2sc([C@H]3C[C@H](O)[C@@H](CO)O3)nc2c1	i	?	9	nt	nt	-1
c1coc(Cn2c(SCc3nc4ccccc4[nH]3)nnc2-c2cnccn2)c1	i	?	-2	-1%	-2%	-25
O=c1c(C=NCc2cccnc2)c(C(F)(F)F)[nH]n1-c1nc2ccccc2s1	i	i	4	4%	3%	21
CCN=c1scc(C)n1/N=C/c1ccc(O)c(O)c1O	i	i	9	-3%	-2%	-7
CC1CN(Cc2ccccc2)c2ccccc2NC1=S (configuration not stated)	?	21µM*	-4	41%	2%	-1
c1ccc(CC[n+]2ccncc2)cc1	i	i	nt	nt	nt	nt
Cc1nc(-c2ccccc2)nc2[nH]c(=O)n(-c3ccccc3)c(=O)c12	?	21µM*	21	-4%	-16%	27
Cc1nc(-c2ccc(Cl)cc2)sc1CCNC(=O)c1ccc(C(F)(F)F)cc1	i	i	-8	nt	nt	nt
Cc1cc(C)cc(CC(=O)N2CCC2(C)C(=O)NS(=O)(=O)c2ccc(C#N)cc2)c1 (configuration not stated)	i	i	70*	nt	nt	0
COc1ccc(N=CC2=C(O)c3ccccc3C2=O)cc1	i	i	-4	2%	0%	1
O=C(O)C1CC=CCC1C(=O)N1CCN(c2nc(-c3ccccc3)c3ccccc3n2)CC1 (configuration not stated)	i	i	-25	9.2µM*	?	-5
CC(=O)c1sc(N/N=C/c2cccc(O)c2)nc1C	i	i	-7	12%	-9%	-18

Screening data (PubChem)
